Reference: PubChem BioAssay AID1159580 (chemical genetic matrix, 2015)
The whole screen tested about 5,500 compounds, of which about 2,000 (36%) were called active. Roughly 18% stayed inconclusive and do not appear here. Cut-off read from the data, not from the text of the source: active = normalized growth mostly below about 0.91 (no sharp cut-off); inconclusive = no clear call, values can overlap the other calls; inactive = mostly above about 0.92. The list shows a part of the results.

Experiment: chemical genetic growth profiling, strain panel (AID 1159580);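 note: tested at 20 µM; growth read once vehicle control cultures reached saturation at 30 °C; 1 = growth at the plate median or of vehicle wells; lower values mean less growth of the strain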
Settings: S. cerevisiae deletion strains, growth OD

Measured: normalized growth

C=C(C)[C@H]1CN[C@H](C(=O)O)[C@H]1CC(=O)O
inactive: locus YAL040C, strain CLN3, stronger effect = lower value 1.02 | locus YCL061C, strain MRC1 (second series), stronger effect = lower value 1 | locus YDR363W, strain ESC2, stronger effect = lower value 1.03 | locus YER002W, strain NOP16, stronger effect = lower value 1.01 | locus YMR307W, strain GAS1, stronger effect = lower value 1 | locus YNL128W, strain TEP1, stronger effect = lower value 1 | locus YNL175C, strain NOP13, stronger effect = lower value 1.02 | locus YNL197C, strain WHI3, stronger effect = lower value 1.02 | locus YNL224C, strain SQS1, stronger effect = lower value 1 | locus YOR083W, strain WHI5 (second series), stronger effect = lower value 1.03
